Measurements taken from the supplement of paper PMC7366291.
Structures can show the parent of a compound that is named as a salt. ± gives the standard deviation or the standard deviation of the averaged measurements.

Legend:
Conditions in all cases: 25 µM; exposure: 24-48 hpf
[1] = tested on: Danio rerio Tg(wt1b:EGFP) embryo, pronephros; assay: glomerular separation, fold change vs DMSO control; higher = glomeruli further apart (abnormal)
Summary of the method: (§1)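 Using a Fiji macro, distances and angles were calculated from 16 reference points set by hand on maximum projections of pronephroi imaged dorsally (470 nm, 10 z-slices) in agarose-filled 96-well plates. The dechorionated Tg(wt1b:EGFP) zebrafish embryos had received 25 μM compound in 0.5% DMSO in HEPES-buffered E3 with 0.003% PTU from 24 to 48 hpf at 28.5°C. Values more than 2 SD from a feature's mean were excluded. Each feature appears as a fold change over the mean of DMSO-treated embryos from the same day.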

[2] = tested on: Danio rerio Tg(wt1b:EGFP) embryo, pronephros; assay: glomerular width (mean of left and right), fold change vs DMSO control; higher = wider glomerulus
Summary of the method: as §1

[3] = tested on: Danio rerio Tg(wt1b:EGFP) embryo, pronephros; assay: fraction of imaged embryos annotated as normal kidney; higher = less nephrotoxic; extreme values may be limits of the assay
Summary of the method: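 The read-out is the proportion of embryos in each treatment manually annotated as normal-kidney. Exposure ran from 24 to 48 hpf at 28.5°C in 12-well plates, using dechorionated Tg(wt1b:EGFP) zebrafish embryos in 5 mM HEPES-buffered E3 with 0.003% PTU, 0.5% DMSO and 25 μM compound. For imaging, larvae were anaesthetised with tricaine, positioned dorsally in agarose-filled 96-well plates and captured by widefield fluorescence (470 nm, 10 z-slices), with scoring done on maximum projections.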

[4] = tested on: Danio rerio Tg(wt1b:EGFP) embryo, pronephros; assay: pronephric angle neck segment to proximal convoluted tubule (mean of left and right), fold change vs DMSO control; higher = larger pronephric angle
Summary of the method: as §1

| SMILES | glomerular separation [1] | glomerular width [2] | fraction of imaged embryos annotated as normal kidney [3] | pronephric angle neck segment [4] |
| --- | --- | --- | --- | --- |
| CC/C(=C(\c1ccccc1)c1ccc(OCCN(C)C)cc1)c1ccccc1 [Tamoxifen citrate] | 0.968 ± 0.33 | 0.977 ± 0.019 | 0.833 | 1.02 ± 0.045 |
| COC(=O)Nc1nc2cc(C(=O)c3ccccc3)ccc2[nH]1 [Mebendazole] | 4.75 ± 1.7 | 0.552 ± 0.014 | 0 | 1.91 ± 0.057 |
| Cc1ccccc1OCC(O)CO (stereo unspecified) [Mephenesin] | 1.06 ± 0.57 | 1.01 ± 0.012 | 0.917 | 0.993 ± 0.033 |
| CC(=O)Nc1ccc(OCC(O)CNC(C)C)cc1 (stereo unspecified) [Practolol] | 1.01 ± 0.36 | 0.986 ± 0.081 | 0.833 | 1.02 ± 0.051 |
| COc1ccc(-c2cc(=O)c3c(O)cc(O[C@@H]4O[C@H](CO[C@@H]5O[C@@H](C)[C@H](O)[C@@H](O)[C@H]5O)[C@@H](O)[C@H](O)[C@H]4O)cc3o2)cc1O [Diosmin] | 1.06 ± 0.42 | 0.996 ± 0.011 | 0.727 | 0.974 ± 0.032 |
| CN(C)c1ccc(O)c2c1C[C@H]1C[C@H]3[C@H](N(C)C)C(O)=C(C(N)=O)C(=O)[C@@]3(O)C(O)=C1C2=O [Minocycline hydrochloride] | 1.02 ± 0.2 | 1.02 ± 0.024 | 0.8 | 0.92712 ± 6.2e-05 |
| Clc1ccc(Nc2nnc(Cc3ccncc3)c3ccccc23)cc1 [Vatalanib] | 1.37 ± 0.99 | 0.886 ± 0.039 | 0.833 | 1.02 ± 0.046 |
| CCOC(=O)n1ccn(C)c1=S [Carbimazole] | 1.35 ± 0.58 | 0.997 ± 0.029 | 0.667 | 1.052 ± 0.0026 |
| C#C[C@]1(O)CC[C@H]2[C@@H]3CCC4=C(CCC(=O)C4)[C@H]3CC[C@@]21C [Norethynodrel] | 1.17 ± 0.41 | 0.9892 ± 0.0088 | 0.667 | 0.984 ± 0.06 |
